A selection: hits, their analogues and other compounds. The true share with any hit is near 19%.
Giardia killer – Giardia lamblia killing; Giardia lamblia trophozoite viability; activity change, % at 7.66 µM, hits read low; hit rate 0.15% among 340,000; AID 540267; in the data active = activity change below about -80%; inconclusive = between about -30% and that limit;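 also: parasites exposed to compound for two days anaerobically before the ATP read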
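Media and compound were dispensed first, then trophozoites at 100 cells/well; plates sat 48 hrs at 37 deg C without oxygen before ATP luminescence reagent was added and read after 15-30 min at room temperature.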
ELG1 DNA repair – ELG1-dependent DNA repair inhibition; HEK293T ELG1-luciferase reporter, luminescence, 16 h; DNA damage induced by 5-fluorouridine; hit rate 2.3% among 330,000; AID 504467; Potency, µM (highest dose often 46.1 µM), actives largely listed as inhibitors; also: nearly all actives have a fitted effect of over 55% in size
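Reporter activity after DNA damage by 5-fluorouridine is monitored. Compound-treated cells incubate 16 hr at 37 °C, then ONE-Glo is added for 30 min before luminescence reading.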
TDP1 cell CPT – DT40-hTDP1 cell growth loss with CPT. chicken DT40 Tdp1-/-;hTDP1 cells + 20 nM CPT, ATP luminescence, 48 h. Potency, µM (titrated, usually from 46.2 µM), hits mostly inhibitors. hit rate 12% among 420,000; also: nearly all actives have a fitted effect of over 55% in size
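Cell growth measured by CellTiter-Glo luminescence after a minimum 48 h, 37 C compound exposure with 20 nM CPT in Tdp1-knockout DT40 cells stably expressing hTDP1, seeded 400/well; qHTS titration format.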
TDP1 block – TDP1 (human) enzyme inhibition; recombinant TDP1, AlphaScreen DNA substrate cleavage; Potency, µM (series often up to 130 µM), most hits filed as inhibitors; hit rate 0.28% among 350,000; AID 485290; also: nearly all actives have a fitted effect of over 40% in size
Target sequence (Q9NUW8 whole entry, looked up): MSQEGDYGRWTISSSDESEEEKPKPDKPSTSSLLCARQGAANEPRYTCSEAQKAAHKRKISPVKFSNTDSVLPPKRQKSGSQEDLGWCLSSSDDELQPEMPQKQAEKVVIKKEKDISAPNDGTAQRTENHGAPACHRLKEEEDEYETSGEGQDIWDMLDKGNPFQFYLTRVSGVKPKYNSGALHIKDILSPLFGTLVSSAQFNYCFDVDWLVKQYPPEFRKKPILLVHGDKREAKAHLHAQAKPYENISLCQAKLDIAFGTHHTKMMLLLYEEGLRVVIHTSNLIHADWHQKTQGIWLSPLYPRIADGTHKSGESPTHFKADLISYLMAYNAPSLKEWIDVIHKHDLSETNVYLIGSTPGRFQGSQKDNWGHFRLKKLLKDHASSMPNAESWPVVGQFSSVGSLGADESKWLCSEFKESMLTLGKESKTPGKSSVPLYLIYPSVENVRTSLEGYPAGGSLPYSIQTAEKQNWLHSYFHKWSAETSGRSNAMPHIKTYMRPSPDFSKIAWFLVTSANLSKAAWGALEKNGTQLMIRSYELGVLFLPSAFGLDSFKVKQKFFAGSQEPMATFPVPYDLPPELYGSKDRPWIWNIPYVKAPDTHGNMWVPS
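AlphaScreen read-out: signal falls as enzyme removes the 3' tyrosine-FITC from a 5'-biotinylated DNA oligo (15 nM, 5 min, RT). Enzyme was E. coli-made recombinant Tdp1 at 1 nM, exposed to compound for 15 min beforehand; beads 10 ug/ml, 10 min.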
DT40 TDP1 no CPT – qHTS for Inhibitors of human tyrosyl-DNA phosphodiesterase 1 (TDP1): qHTS in cells in absence of CPT. hit rate 15% among 420,000. Potency, µM (top dose mostly 46.2 µM), hits mostly inhibitors. DT40 Tdp1-/- hTDP1 cells, no CPT, ATP luminescence, 48 h; also: nearly all actives have a fitted effect of over 55% in size
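Cells were dispensed at 400 per well, compounds added by pin tool, plates incubated ≥48 hr at 37 °C, then CellTiter-Glo added for 30 min at room temperature before luminescence reading. Line: DT40 Tdp1-/- complemented with hTDP1; camptothecin omitted.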
IL-1B inflam inh – blocks inflammasome-driven IL-1 beta release | hit rate 4.7% among 360,000 | THP-1 LPS/ATP IL-1B secretion, AlphaLISA, 16 h; active compounds read low | AID 743279 | activity change, % at 57.5 µM; in the data active = activity change below about -50%; inconclusive = mostly about -30% to -49%
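Secreted IL-1B measured by AlphaLISA bead assay after 16 h compound exposure of THP-1 cells; compounds (final up to 57.5 uM) added 1 h before LPS (250 ng/mL) and ATP (1.25 mM) stimulation; lower signal means less secretion.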
Each line names hits and unclear results; the compound was inactive in the other large screens. Unless noted, calls follow the shape of the dose curve; as a rule, active = well fitted curve in the direction sought with a large enough effect; inconclusive = small, poorly fitted or top-dose-only effect, or another doubt; inactive = no such curve, though single readings can be large; an effect the other way counts as inactive or inconclusive.

CC1CCCC(NC(=O)CSC2=Nc3ccccc3C3CC=NN23)C1C (configuration not stated)	TDP1 cell CPT inconclusive, DT40 TDP1 no CPT inconclusive
O=C(Nc1nc2n(n1)C(c1ccccc1)C=C(c1ccccc1)N2)c1ccccc1 (configuration not stated)	TDP1 cell CPT 16µM, DT40 TDP1 no CPT 18µM (no result: Giardia killer, ELG1 DNA repair, TDP1 block, IL-1B inflam inh)
CC(=O)Nc1cccc(N(C)S(C)(=O)=O)c1	none
COc1ccc(CNC(=O)c2cc3cc4ccc(C)cc4nc3o2)cc1	TDP1 cell CPT inconclusive, DT40 TDP1 no CPT 23µM (no result: Giardia killer, ELG1 DNA repair, IL-1B inflam inh)
Cc1cc(C)cc(OCC(=O)Nc2cccc(-c3nc4ncccc4o3)c2)c1	ELG1 DNA repair 12µM, TDP1 cell CPT 23µM, DT40 TDP1 no CPT 21µM, IL-1B inflam inh inconclusive
Cc1onc(-c2ccccc2)c1C(=O)Nc1sc2c(c1C(N)=O)CCC2	DT40 TDP1 no CPT inconclusive, IL-1B inflam inh -50
CCC(C)N(C(=O)CSc1ccc(NC(C)=O)cc1)C1CCS(=O)(=O)C1 (configuration not stated)	none
Cc1n[nH]c(C)c1S(=O)(=O)N(CC(=O)Nc1ccc(C(F)(F)F)cc1)c1ccc(C(C)C)cc1	TDP1 cell CPT 14.6µM, DT40 TDP1 no CPT inconclusive (no result: Giardia killer, ELG1 DNA repair, IL-1B inflam inh)
CSc1ccccc1NC(=O)Nc1ccc(F)c(Cl)c1	ELG1 DNA repair inconclusive, TDP1 cell CPT inconclusive, DT40 TDP1 no CPT inconclusive, IL-1B inflam inh inconclusive
O=C(CNc1cccc(S(=O)(=O)N2CCCCCC2)c1)Nc1cccc([N+](=O)[O-])c1	ELG1 DNA repair inconclusive, TDP1 cell CPT inconclusive, DT40 TDP1 no CPT 23µM
O=S(=O)(c1ccccc1)c1nc(-c2cccc(Cl)c2)oc1NCc1ccccc1	TDP1 cell CPT inconclusive, DT40 TDP1 no CPT 26µM (no result: Giardia killer, ELG1 DNA repair, TDP1 block, IL-1B inflam inh)
CC(C)(C)N1C(=O)[C@H]2[C@H]3[C@H](O)[C@H](O)C/C(=N/OC[C@@H](O)COCc4ccco4)[C@H]3CC[C@@H]2C1=O	none (no result: Giardia killer, ELG1 DNA repair, TDP1 cell CPT, DT40 TDP1 no CPT, IL-1B inflam inh)
CCc1ccc(NC(=O)[C@H](C)NC(=O)C2CCN(C(=O)[C@@H](N)C(C)C)CC2)cc1	none (no result: TDP1 block)
COc1cc2cc(CCO)oc(=O)c2cc1OC	ELG1 DNA repair inconclusive
COc1ccc(-c2[nH]ncc2CN2CCN(C(=O)c3cccs3)CC2)c(F)c1	none
Cc1ccc(CSCC(=O)N2CCN(c3ccc(F)cc3)CC2)cc1	TDP1 cell CPT 26µM, DT40 TDP1 no CPT 23µM
COc1cccc(N=c2oc3ccccc3cc2-c2nc3ccccc3[nH]2)c1	Giardia killer inconclusive, ELG1 DNA repair inconclusive, TDP1 cell CPT 23.1µM, DT40 TDP1 no CPT 23.1µM
Cc1cc(C)cc(NC(=S)/C(=C(\[O-])c2ccc(Cl)cc2Cl)[n+]2ccccc2)c1	TDP1 cell CPT inconclusive
Cc1cc(N2CCN(c3cccc(C(F)(F)F)c3)CC2)n2nc(-c3ccccc3C)nc2n1	TDP1 cell CPT 18.4µM, DT40 TDP1 no CPT 16.4µM (no result: Giardia killer, ELG1 DNA repair, IL-1B inflam inh)
COc1cc2ccccc2cc1C(=O)N(CCN(C)C)c1nc2ccc(C)cc2s1	ELG1 DNA repair inconclusive, TDP1 cell CPT inconclusive, DT40 TDP1 no CPT inconclusive
CCCCNC(=O)C1c2ccccc2OCC(=O)N1CCCN1CCOCC1 (configuration not stated)	none (no result: Giardia killer, ELG1 DNA repair, TDP1 block)
Cn1c(=O)c2c(nc(NCC3CCCC(CN)C3)n2Cc2ccc(Cl)cc2Cl)n(C)c1=O (configuration not stated)	TDP1 cell CPT 4.6µM, DT40 TDP1 no CPT 5.8µM (no result: TDP1 block)
CC(=O)C(Sc1ccc2nnc(-c3ccc(C)cc3)n2n1)C(C)=O	TDP1 cell CPT 11.6µM, DT40 TDP1 no CPT 20.6µM
C#CCSc1nccc(-c2nn(-c3ccc(C)cc3)ccc2=O)n1	ELG1 DNA repair 9.2µM, TDP1 cell CPT inconclusive, DT40 TDP1 no CPT 26µM
CSc1nccc(-c2nn(-c3ccc(C)cc3)ccc2=O)n1	ELG1 DNA repair inconclusive, TDP1 cell CPT 7.3µM, DT40 TDP1 no CPT 5.8µM
Cc1noc(C)c1S(=O)(=O)N(CC(=O)Nc1ccc(F)cc1F)c1ccc(C(C)C)cc1	TDP1 cell CPT inconclusive, DT40 TDP1 no CPT 20.6µM (no result: Giardia killer, ELG1 DNA repair, IL-1B inflam inh)
CCN(c1ccccc1)S(=O)(=O)c1ccc(OC)c(OC)c1	none
C=CC[n+]1c(/C=C2\C=Cc3cc(C)ccc3N2CC)ccc2ccccc21	ELG1 DNA repair inconclusive, TDP1 cell CPT 0.18µM, DT40 TDP1 no CPT 0.073µM, IL-1B inflam inh -88
CC(=O)c1c(C)oc2c1cc(NS(=O)(=O)c1ccc(C(C)(C)C)cc1)c1ccccc12	TDP1 cell CPT inconclusive, DT40 TDP1 no CPT 20.6µM (no result: Giardia killer, ELG1 DNA repair, IL-1B inflam inh)
CCN(CC)CCN(C(=O)c1cc2ccccc2cc1OC)c1nc2ccc(F)cc2s1	TDP1 cell CPT 18µM, DT40 TDP1 no CPT inconclusive, IL-1B inflam inh -59
NS(=O)(=O)c1cccc(NC(=O)CSc2nc3ccccc3c(=O)n2CCCN2CCOCC2)c1	none
CCCCCCCCCCC(C)(C)C(=O)Nc1c(OC)cc(OC)cc1OC	TDP1 cell CPT 10µM, DT40 TDP1 no CPT 10µM (no result: Giardia killer, ELG1 DNA repair, IL-1B inflam inh)
CN(C)CCCn1c(=O)n(CCc2ccccc2)c(=O)c2c3c(sc21)CCCCC3	TDP1 cell CPT inconclusive, DT40 TDP1 no CPT 23µM, IL-1B inflam inh inconclusive
Cc1noc(C)c1CSc1nnnn1-c1ccc(Cl)cc1	TDP1 cell CPT inconclusive, DT40 TDP1 no CPT 15µM
O=S(=O)(Nc1cccc2ccccc12)N1CCCC1	none
Cc1ccccc1Nc1nc(N)c2ccccc2n1	Giardia killer inconclusive, ELG1 DNA repair inconclusive, TDP1 cell CPT inconclusive, DT40 TDP1 no CPT inconclusive, IL-1B inflam inh -96
COc1ccc(Cl)cc1NC(=O)CSc1nc(N2CCOCC2)nc(N2CCOCC2)n1	ELG1 DNA repair 25.9µM, TDP1 cell CPT inconclusive, DT40 TDP1 no CPT inconclusive
Cc1occc1C(=O)NCCN1Cc2ccccc2OC(c2ccccc2F)C1 (configuration not stated)	DT40 TDP1 no CPT inconclusive (no result: Giardia killer, ELG1 DNA repair, TDP1 block, IL-1B inflam inh)
CN(C)S(=O)(=O)N1CCCC(C(=O)c2ccc(-c3ccccc3)c(F)c2)C1 (configuration not stated)	ELG1 DNA repair inconclusive, TDP1 cell CPT 16.4µM, DT40 TDP1 no CPT 14.6µM (no result: TDP1 block)
CCOC(=O)c1cc(C#N)c(SCc2cccc3ccccc23)nc1C	TDP1 block inconclusive, DT40 TDP1 no CPT inconclusive
COc1ccc(-c2csc(NC(=O)c3c(C)noc3C)n2)cc1F	ELG1 DNA repair inconclusive, TDP1 cell CPT inconclusive, DT40 TDP1 no CPT inconclusive

Assay outcomes: PubChem BioAssay, National Center for Advancing Translational Sciences (NCATS)
